# LMP1 NFkB inh: reduces LMP1-driven NF-kappaB luciferase signal. actives 0.69% (n = 350,000). AID 504558. inhibition, % at 12.5 µM. LMP1-induced NF-kappaB luciferase reporter cells, luminescence; in the data active = inhibition above about 41%; inconclusive = no clear call, values can overlap the other calls;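 also: 0% = neutral control wells and 100% = reference inhibitor control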
# TWEAK Fn14 block: blocks TWEAK-Fn14 interaction in a reporter cell assay; TWEAK-stimulated Fn14 reporter cells, luciferase luminescence, 8 h; inhibition, % at 10 µM; actives 2% (n = 360,000); in the data active = inhibition above about 50%
# LGR2 antag: blocks bursicon-induced cAMP signaling via Drosophila LGR2 | HEK293 LGR2, CRE-luciferase, bursicon-stimulated, 4 h | inhibition, % at 9.99 µM | actives 0.35% (n = 380,000) | AID 720647;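 active = drop in luminescence signal, shown as inhibition above about 50% in the replicate tests, limit read from the data, passing the limit was not always enough; inconclusive = probably only some replicates passing the limit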;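 also: agonist challenge used bursicon conditioned medium at about half maximal strength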
# HSP90 inh: inhibitors of HSP90 luciferase refolding in rabbit reticulocyte lysate; actives 0.91% (n = 290,000); inhibition, % at 5.6 µM; AID 1789; luciferase refolding luminescence, 3 h;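 active = inhibition above the screen-wide mean plus 3 SD, computed separately per campaign, cut at about 16% in these data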;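 also: 0% = DMSO wells and 100% = 60 µM geldanamycin wells; inhibitors lower the luminescence because luciferase stays unfolded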
# aDG glyco up: increases alpha dystroglycan glycosylation | Pro5-aDG cells, alpha-DG glycosylation AlphaScreen (IIH6); 0% Pro5, 100% B10-LARGE cell signal | AID 624168 | actives 0.22% (n = 360,000) | activation, % at 10 µM;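 active = activation of at least 8% versus controls, or a plate z-score of at least 8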;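 also: Pro5 are CHO cells carrying HIG-tagged alpha-DG that lacks glycosylation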
# TROY signal inh: TROY signaling inhibition; Q293 LMP1-TROYcd NF-kB luciferase reporter, 4 h; inhibition, % at 10 µM; actives 0.98% (n = 360,000); AID 1347056;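 active = compounds whose plate-normalised and pattern-corrected inhibition of the luciferase reporter signal at the single screening dose is 50% or more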
# HSP90 confirm: HSP90 inhibition, confirmation assay; rabbit reticulocyte lysate, luciferase refolding luminescence, 3 h; inhibition, % at 5.9 µM; shares compounds with HSP90 inh; actives 64% (n = 2,300); in the data active = inhibition above about 18%;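 also: 0% = vehicle wells and 100% = reference inhibitor wells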
# FLuc counter: firefly luciferase inhibition, HSP90 counter-screen; shares compounds with HSP90 inh; purified native firefly luciferase, luminescence; inhibition, % at 5.9 µM; actives 48% (n = 2,300); AID 1847;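 active = inhibition above the mean inhibition of all tested sample wells plus 3 SD, cut at about 10% in these data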;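 also: 0% = DMSO with luciferase and 100% = wells lacking luciferase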
# Target sequence (P08659 whole entry, looked up): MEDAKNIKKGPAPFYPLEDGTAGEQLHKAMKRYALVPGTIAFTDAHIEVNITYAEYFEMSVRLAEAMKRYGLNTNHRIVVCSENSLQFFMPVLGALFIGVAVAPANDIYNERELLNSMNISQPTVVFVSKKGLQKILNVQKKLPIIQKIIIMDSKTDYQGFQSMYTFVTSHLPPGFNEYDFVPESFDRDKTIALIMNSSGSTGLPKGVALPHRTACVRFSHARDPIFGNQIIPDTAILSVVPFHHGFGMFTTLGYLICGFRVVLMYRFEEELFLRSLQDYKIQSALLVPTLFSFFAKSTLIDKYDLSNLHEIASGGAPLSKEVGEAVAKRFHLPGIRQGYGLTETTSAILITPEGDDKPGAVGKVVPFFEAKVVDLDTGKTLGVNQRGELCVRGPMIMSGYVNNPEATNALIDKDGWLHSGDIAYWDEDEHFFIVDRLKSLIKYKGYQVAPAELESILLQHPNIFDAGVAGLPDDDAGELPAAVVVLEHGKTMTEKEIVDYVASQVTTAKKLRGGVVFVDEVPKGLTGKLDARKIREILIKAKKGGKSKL
# Active calls of the source: *; ? = inconclusive; nt = no result given. Hits are enriched below; roughly 2.6% of the tested compounds scored in any of these assays.
SMILES,LMP1 NFkB inh,TWEAK Fn14 block,LGR2 antag,HSP90 inh,aDG glyco up,TROY signal inh,HSP90 confirm,FLuc counter
COc1ccc(OC(=O)Nc2ccc([N+](=O)[O-])cc2OC)cc1,-10,-3,5,20*,0,16,0,-13
COc1ccc(S(=O)(=O)N(C)C[C@H]2Oc3ncc(C#CC4(O)CCCC4)cc3C(=O)N([C@H](C)CO)C[C@@H]2C)cc1,nt,nt,-2,nt,nt,nt,nt,nt
COC(=O)c1ccc(-c2nc(CN3CCCN(C(=O)c4ccco4)CC3)c(C)o2)cc1,-6,3,-29,25*,0,-36,16,-11
Cc1cccc(N=C2NN=C(c3ccc4c(c3)OCCO4)CS2)c1,-23,54*,3,28*,0,57*,40*,34*
Cc1cc(C(=O)Nc2ccc3c(c2)OCCO3)ccc1[N+](=O)[O-],4,62*,59*,28*,0,26,59*,51*
CC1(C)C[C@H](O)[C@]2(CO)[C@H](O)C[C@]3(C)C(=CCC4[C@@]5(C)CC[C@H](O)C(C)(C)C5CC[C@]43C)[C@@H]2C1 (some centres not stated),-5,-29,12,nt,0,-4,nt,nt
O=C(c1cc(-c2ccc(Br)cc2)on1)N1CCOCC1,2,55*,-4,19*,0,-2,38*,29*
C/C(=N\NC(=O)c1ccc(N/N=C(\C)c2ccc(O)cc2)cc1)c1ccc(O)cc1,4,3,-15,27*,0,5,4,-17
COc1ccc2nc(NC(=O)c3ccco3)sc2c1,16,81*,81*,41*,0,35,58*,56*
Cc1nn(C(C)(C)C)c(C)c1/C=N/OC(=O)Nc1ccc(Cl)cc1,74*,103*,99*,86*,0,82*,86*,87*
CC1CCCCN1C(=O)CSc1nc(N)nc(N)n1 (configuration not stated),0,19,17,nt,0,5,nt,nt
CCOc1ccc(-c2nc(CN3CCCC(C(=O)N4CCOCC4)C3)c(C)o2)cc1 (configuration not stated),-8,17,-4,18*,0,-14,24*,-3
COc1ccc(/C=N/NC(=O)c2nn(-c3ccccc3)c(=O)c3c(N)scc23)cc1,4,-9,nt,20*,0,3,8,-11
COc1cccc(C(=O)/C=C/Nc2ccc(S(=O)(=O)Nc3ccc(C(C)=O)cc3)cc2)c1,-2,28,-39,4,0,16,nt,nt
Cc1oc2ccc(OCc3ccccc3Cl)cc2c1C(=O)O,2,-3,-4,-4,0,-8,nt,nt
Cc1cc(C(=O)Nc2ccc(S(=O)(=O)N3CCCC3)cc2)no1,3,17,14,-3,0,1,nt,nt
Cc1cc(CC(C)C)n(-c2nc3ccccc3c(=O)n2OCc2ccccc2)n1,0,22,nt,18*,0,-46,15,9.5*
CC(C)(C)N=C1NN=C(c2cc3ccccc3o2)CS1,-29,63*,-17,20*,0,70*,29*,23*
CCOC(=O)C1=C(C)NC(C)=C(C(=O)OC)C1c1cccc(Cl)c1Cl (configuration not stated),-4,-37,3,2,0,5,nt,nt
CN(C)S(=O)(=O)N1CCC(Oc2ccc(C(=O)NC3CCOC(C)(C)C3)cc2)CC1 (configuration not stated),4,-8,-1,-1,0,4,nt,nt
N#C/C(=C\c1cccc(O)c1)C(=O)N1CCCCC1,5,-15,-5,-2,0,-12,nt,nt
OCCN(C=NC1=NN(c2cccc(C(F)(F)F)c2)CC1)CCO,1,-11,nt,-10,0,-12,nt,nt
CC(C)(C)NC(=O)CN(c1cccc([N+](=O)[O-])c1)S(=O)(=O)c1ccccc1,-5,3,11,23*,0,1,-10,-10
CCC(=O)N(C)C[C@H]1Oc2cc(C#Cc3ccccn3)ccc2S(=O)(=O)N([C@H](C)CO)C[C@H]1C,nt,nt,-8,nt,nt,nt,nt,nt
C=CC[C@H](CC(=O)N(CCO)Cc1ccccc1)C(=O)N[C@@H](COC(=O)[C@H](CC=C)CC(=O)OC(C)(C)C)Cc1c[nH]c2ccccc12,-3,27,26,nt,0,24,nt,nt
SMILES,LMP1 NFkB inh,TWEAK Fn14 block,LGR2 antag,HSP90 inh,aDG glyco up,TROY signal inh,HSP90 confirm,FLuc counter
COC(=O)c1ccc(NC(=O)C(=O)c2cccn2C)cc1,6,38,?,26*,0,18,59*,42*
O=C(CCN1CCCCC1)N[C@H]1CC[C@@H](CCn2cc(-c3cccc(F)c3)nn2)O[C@H]1CO,nt,nt,10,nt,nt,nt,nt,nt
CC1CCN(C(=O)c2cc(-c3ccc4c(c3)OCO4)on2)CC1,-13,53*,-16,20*,0,-24,39*,28*
COc1cccc2cc(-c3nc4ccccc4o3)c(=O)oc12,-30,29,-121,19*,1,4,18*,2
Cc1noc(/C=C/Nc2ccc(F)cc2F)c1[N+](=O)[O-],-50,-6,-108,0,1,-15,nt,nt
CC(C)OC(=O)CSc1nc(N)c(C#N)c(-c2cccs2)c1C#N,8,40,nt,4,1,43,nt,nt
COc1ccc2c3c(n(C)c2c1)[C@@H](CO)N(Cc1ccc(Cl)cc1)CC31CCN(C(=O)NC(C)C)CC1,nt,nt,-4,nt,nt,nt,nt,nt
Cc1cc2ncc(-c3cccs3)nc2cc1C,-25,71*,71*,35*,0,12,61*,59*
CC(C)CC#Cc1ccc([C@@H]2[C@@H](CO)N3C(=O)CN(C(=O)Cc4ccccc4)C[C@@H]23)cc1,nt,nt,11,nt,nt,nt,nt,nt
O=C(Nc1ccccc1)N[C@@H]1CC[C@@H](CCNS(=O)(=O)c2ccccc2F)O[C@H]1CO,nt,nt,8,nt,nt,nt,nt,nt
CCOC(=O)C(=O)Nc1ccc([N+](=O)[O-])cc1OC,-10,2,-6,22*,0,17,-7,-16
Cc1cccc2c3nc4ccccc4nc3n(CCCN3C(=O)c4ccccc4C3=O)c12,-6,71*,27,25*,0,-10,6,-5
COc1ccccc1C1CCN(Cc2ccc(Cl)cc2Cl)CC1,13,-19,8,17*,0,-10,3,-6
Cc1ccc(C(=O)COC(=O)C2CCC2)cc1,5,-11,nt,3,0,-44,nt,nt
COc1cc(/C=C2\CC(C(C)(C)C)C/C(=C\c3cc(OC)c(OC)c(OC)c3)C2=O)cc(OC)c1OC (configuration not stated),?,64*,42,19*,-1,12,20*,-5
Cc1ccc(-c2nc3ccc(Cl)cc3n2OC(C)C(=O)O)cc1 (configuration not stated),-34,-9,nt,62*,1,23,-5,-23
Cc1noc(C)c1NC(=O)Nc1ccc2c(c1)CC(=O)N([C@H](C)CO)C[C@H](C)[C@H](CN(C)Cc1ccccc1)O2,nt,nt,-15,nt,nt,nt,nt,nt
Cc1nc2cc(NC(=O)Nc3ccccc3Cl)ccc2n1C,14,59*,51*,32*,0,34,59*,38*
Oc1c(C=NCc2ccncc2)sc2ccccc12,nt,nt,nt,21*,nt,nt,-2,-23

# From PubChem BioAssay
